{"source": "PubChem BioAssay (NCATS)", "note": "Records with an inconclusive call do not appear. The source made the active and inactive calls. The call rests on the fitted dose curve; in most records, active means well fitted cell-killing curve with a large enough effect; inconclusive means small, poorly fitted or top-dose-only effect, or effect the other way; inactive means no such curve, though single readings can be large or run the other way. Potency means the concentration at half of the fitted maximal effect."}
{"test": "Quantitative High-Throughput drug screen in 47 multiple myeloma cell lines against the NCATS MIPE library collection: MMM1_PLB cell viability assay (AID 1918976); further: nearly all actives have a fitted effect of over 35% in size", "conditions": "MMM1 myeloma cells viability, CellTiter-Glo, 48 h", "excerpt": "PI: Beverly A. Mock Ph.D.\nLaboratory of Cancer Biology and Genetics,\nCenter for Cancer Research, National Cancer Institute,\nNational Institute of Health, Bethesda, Maryland\nDrug resistance and disease progression are common in multiple myeloma (MM) patients, underscoring the need for new therapeutic combinations. […] We hypothesized that effective combinations would reduce MYC expression and enhance p16 activity. […] These preclinical data identify potentially useful drug combinations for evaluation in drug-resistant MM and reveal potential mechanisms of combined drug sensitivity.\nDescribed herein is the primary MIPE qHTS used to cherrypick compounds. Validated compounds were then further tested for potential synergistic activiy.\n[1] Peat TJ, Gaikwad SM, Dubois W, Gyabaah-Kessie N, Zhang S, Gorjifard S, Phyo Z, Andres M, Hughitt VK, Simpson RM, Miller MA, Girvin AT, Taylor A, Williams D, D'Antonio N, Zhang Y, Rajagopalan A, Flietner E, Wilson K, Zhang X, Shinn P, Klumpp-Thomas C, McKnight C, Itkin Z, Chen L, Kazandijian D, Zhang J, Michalowski AM, Simmons JK, Keats J, Thomas CJ, Mock BA. Drug combinations identified by high-throughput screening promote cell cycle transition and upregulate Smad pathways in myeloma. Cancer Lett. 2023 Aug 1;568:216284. doi: 10.1016/j.canlet.2023.216284. Epub 2023 Jun 24. PMID: 37356470; PMCID: PMC10408729.\nSEQUENCE No. (e.g., 1, 2, 3, etc.); […] (e.g., Cells, Incubation, Reagent, etc.); VALUE and DESCRIPTION.\n1; Cells; 5 uL; white, solid bottom 1536-well Greiner assay plate.\n2; Compounds; 23 nL; Kalypsis pin tool (Wako USA) equipped with a 1536-well pin head to transfer to the assay plates.\n3; Incubation; 48 hours; 37C incubation.\n4; Reagent;5uL; CellTiter Glo (Promega).\n5; Detector; 425V; Luminescence; Viewlux PerkinElmer.\nNOTES (numbers refer to Sequence numbers above)\n1. The cell-based screening methods employed in this study were like those previously published. Briefly, the corresponding myeloma cell lines were screened in 1,536-well plates with 500 cells, 5-uL per well for inhibition of cell viability (assessed by measuring ATP levels with CellTiterGlo).\n2. NCATS MIPE 4.0 library of approved and investigational drugs were added using the Kalypsis pin tool. Wells treated with DMSO only for 100% viability and media only for 0% viability were used as controls.\n3. The assay plates were covered and incubated for 48 hours in a 37C, 5% CO2 incubator with controlled humidity.\n4. After 48 hours, CellTilter-GloTM luminescent substrate mix (Promega) reagent was added to the assay plate and plates we incubated for 5 min at room temperature.\n5. Signal was measured as median relative luminescence units on a ViewLux (PerkinElmer) multiplate reader.\n[1] Heske CM, Davis MI, Baumgart JT, Wilson K, Gormally MV, Chen L, Zhang X, Ceribelli M, Duveau DY, Guha R, Ferrer M, Arnaldez FI, Ji J, Tran HL, Zhang Y, Mendoza A, Helman LJ, Thomas CJ. Matrix Screen Identifies Synergistic Combination of PARP Inhibitors and Nicotinamide Phosphoribosyltransferase (NAMPT) Inhibitors in Ewing Sarcoma. Clin Cancer Res. 2017 Dec 1;23(23):7301-7311. doi: 10.1158/1078-0432.CCR-17-1121. Epub 2017 Sep 12. PMID: 28899971; PMCID: PMC6636827."}
{"smiles": "COC1(CS(=O)c2ccccc2)CCN(CCc2c[nH]c3ccc(F)cc23)CC1", "note": "(stereo not given)", "Potency": "3.72 µM (active)"}
{"smiles": "CN(C)[C@@H]1C(=O)C(C(N)=O)=C(O)[C@@]2(O)C(=O)C3=C(O)c4c(O)cccc4[C@@](C)(O)[C@H]3C[C@@H]12", "Potency": "8.33 µM (active)"}
{"smiles": "C=C(C)[C@H]1Cc2c(ccc3c2O[C@@H]2COc4cc(OC)c(OC)cc4[C@@H]2C3=O)O1", "Potency": "0.166 µM (active)"}
{"smiles": "CNC(=O)N1N=C(c2ccc(N)cc2)c2cc3c(cc2CC1C)OCO3", "note": "(stereo not given)", "Potency": "14.8 µM (active)"}
{"smiles": "Cn1c(CCCC(=O)O)nc2cc(N(CCCl)CCCl)ccc21", "Potency": "10.5 µM (active)"}
{"smiles": "COc1ccc2c(c1OC)CN1CCc3cc4c(cc3C1C2)OCO4", "note": "(stereo not given)", "Potency": "26.4 µM (active)"}
{"smiles": "Cc1sc2c(c1C)C(c1ccc(Cl)cc1)=N[C@@H](CC(=O)OC(C)(C)C)c1nnc(C)n1-2", "Potency": "1.05 µM (active)"}
{"smiles": "CC1=C2C[C@@H]3[C@@H](CC=C4C[C@@H](O)CC[C@@]43C)[C@@H]2CC[C@]12O[C@H]1C[C@H](C)CN[C@H]1[C@H]2C", "Potency": "9.35 µM (active)"}
{"smiles": "C#CCN(C)[C@H](C)Cc1ccccc1", "Potency": "2.96 µM (active)"}
{"smiles": "CN(C)CCc1ccc(O)cc1", "Potency": "1.66 µM (active)"}
{"smiles": "Fc1ccc(C(OCCN2CCN(CCCc3ccccc3)CC2)c2ccc(F)cc2)cc1", "Potency": "14.8 µM (active)"}
{"smiles": "C[C@@H]1[C@@H](C(=O)C[C@H]2O[C@@H]3O[C@]4(C)CC[C@@H]5[C@H](C)CC[C@@H]([C@H]2C)[C@@]35OO4)O[C@@H]2O[C@]3(C)CC[C@H]4[C@H](C)CC[C@@H]1[C@@]24OO3", "Potency": "0.418 µM (active)"}
{"smiles": "N[C@@H](Cc1ccc(N(CCCl)CCCl)cc1)C(=O)O", "Potency": "4.69 µM (active)"}
{"smiles": "COC[C@H]1OC(=O)c2coc3c2[C@@]1(C)C1=C(C3=O)C2CCC(=O)[C@@]2(C)C[C@H]1OC(C)=O", "note": "(stereo not given in full)", "Potency": "2.64 µM (active)"}
{"smiles": "C[C@@H]1[C@@H](CC(C[C@H]2O[C@@H]3O[C@]4(C)CC[C@@H]5[C@H](C)CC[C@@H]([C@H]2C)[C@@]35OO4)C[S+](=O)([O-])c2ccc(COC(=O)N(C)C)cc2)O[C@@H]2O[C@]3(C)CC[C@H]4[C@H](C)CC[C@@H]1[C@@]24OO3", "note": "(stereo not given in full)", "Potency": "0.148 µM (active)"}
